A selection: hits, their analogues and other compounds. The true share with any hit is near 3.3%.
CASP6 VEID inh: inhibitors of human caspase-6 | inhibition, % at 12.5 µM | P55212 | 350,000 tested, 0.53% active | purified caspase-6, Z-VEID-R110 cleavage fluorescence;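 active = mean inhibition across replicates at least about 35%, with every replicate also reaching that limit, limit read from the data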
INS-1E GSIS act: primary screen for activators of insulin secretion dependent on glucose, INS-1E cells, GLuc reporter luminescence; INS-1E GLuc reporter insulin secretion, 2-3 h; activation, % at 16.6 µM; 370,000 tested, 0.61% active;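 active = lowest replicate activation of at least 40%, so every replicate reaches that level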
SIRT5 block: blocks human SIRT5 desuccinylation of peptide. Q9NXA8. Purified SirT5, succinyl-peptide AMC, trypsin-coupled fluorescence. inhibition, % at 15 µM. 330,000 tested, 1.1% active. AID 652115; in the data active = inhibition above about 15%
Target sequence (Q9NXA8 whole entry, looked up): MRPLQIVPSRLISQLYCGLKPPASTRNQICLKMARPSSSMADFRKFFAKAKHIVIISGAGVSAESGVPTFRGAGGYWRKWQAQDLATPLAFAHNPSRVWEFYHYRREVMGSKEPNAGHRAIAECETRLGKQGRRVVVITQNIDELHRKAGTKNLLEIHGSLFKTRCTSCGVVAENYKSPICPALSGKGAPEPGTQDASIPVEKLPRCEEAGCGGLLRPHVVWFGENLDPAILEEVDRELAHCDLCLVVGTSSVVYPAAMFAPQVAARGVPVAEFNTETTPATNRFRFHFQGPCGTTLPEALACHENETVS
ERAP1 inh: blocks human ERAP1 aminopeptidase activity; recombinant ERAP1, Leu-AMC fluorescence, 60 min; AID 652197; Q9NZ08; inhibition, % at 10.7 µM; 340,000 tested, 0.15% active;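 active = mean replicate inhibition of at least 30%, or all replicates individually reaching that 30% level; inactive = mean below 30% and not every replicate reaching it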
FGF22 binding: FGF22 (human) thermal shift binding; Q9HCT0; recombinant FGF22 thermal shift, SYPRO orange fluorescence; percent of sucrose octasulfate shift, DMSO zero; activity (Tm shift, normalised), % at 9.99 µM; 340,000 tested, 1.5% active;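 active = mean Tm shift, scaled 0 neutral to 100 positive control, at about 1.3% or above, every replicate too, limit read from the data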
Target sequence (Q9HCT0 whole entry, looked up): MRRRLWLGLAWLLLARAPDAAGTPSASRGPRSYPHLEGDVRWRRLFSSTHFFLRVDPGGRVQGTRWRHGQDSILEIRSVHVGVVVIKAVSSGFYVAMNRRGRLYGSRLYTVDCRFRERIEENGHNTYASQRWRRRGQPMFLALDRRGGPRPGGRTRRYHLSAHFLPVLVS
Each line names hits and unclear results; the compound was inactive in the other large screens; ! = not active in a repeat.

CCNc1nc2c(c(=O)[nH]c(=O)n2C)n1Cc1ccc(F)cc1	INS-1E GSIS act 49.0
COc1ccc(CCN(Cc2nc3ccccc3c(=O)[nH]2)C(=O)C2CC2)cc1	FGF22 binding 43
CN1[C@H](C(=O)N2CCOCC2)[C@@H](CO)[C@@H]2Cn3c(ccc(/C=C/c4ccccc4)c3=O)[C@@H]21	none
O=C(CCS(=O)(=O)c1ccccc1)N1CCCc2ccccc21	SIRT5 block 17.2
CN(C)CCCN(C(=O)CCOc1ccccc1)c1nc2ccc(F)cc2s1	INS-1E GSIS act 45
Cc1ccc(OCC(=O)NC(=S)Nc2cccc(NC(=O)c3ccccc3)c2)cc1	INS-1E GSIS act 49 (no result: CASP6 VEID inh, SIRT5 block, ERAP1 inh, FGF22 binding)
CC(=O)c1ccc(NC(=O)c2noc3c2CCC3)cc1	none
CN(C)Cc1cn(CC[C@@H]2CC[C@H](N)[C@H](CO)O2)nn1	SIRT5 block 21
CO[C@H]1CN(C)C(=O)c2cccc(C#N)c2OCC[C@H]2CC[C@@H](OC)[C@H](CN(C)C(=O)[C@@H]1C)O2	none
O=C(NCc1ccco1)c1cc(-c2ccc3c(c2)OCO3)on1	none (no result: CASP6 VEID inh, SIRT5 block, ERAP1 inh, FGF22 binding)
COc1ccccc1C(O)(C(=O)NNc1cccc(C)c1)c1ccccc1OC	none
C[C@H](CO)N1C[C@H](C)[C@H](CN(C)C(=O)Cc2ccccc2)OCCCC[C@H](C)Oc2ccc(NC(=O)Cc3ccccc3)cc2C1=O	none
Cc1ccc(S(=O)(=O)Nc2ccc3c(c2)C(=O)N([C@H](C)CO)C[C@H](C)[C@@H](CN(C)Cc2ccc4c(c2)OCO4)OCCCC[C@H](C)O3)cc1	none
Cc1cccc(NC(=O)COC(=O)c2ccc([N+](=O)[O-])o2)c1C	none
CC(C)C(OC(=O)C1=Cc2ccccc2OC1)C(=O)NCC1CCCO1 (stereo unspecified)	CASP6 VEID inh 47.3
CN(C)CCCN(C(=O)COc1ccccc1)c1nc2ccc(F)cc2s1	none
C[C@H]1CN([C@@H](C)CO)C(=O)c2cc(Br)cnc2O[C@@H]1CN(C)C(=O)c1ccccn1	none
CCOC(=O)c1c(C)[nH]c(/C(C)=N/NC(=O)c2cccnc2)c1C	none (no result: SIRT5 block)
C[C@H](CO)N1C[C@H](C)[C@H](CN(C)S(=O)(=O)c2cn(C)cn2)OCCCC[C@H](C)Oc2ccc(NC(=O)Nc3cccc4ccccc34)cc2C1=O	none
Cc1cc(S(=O)(=O)N2CCCC(C(=O)Nc3ccc(C(=O)O)cc3)C2)ccc1Cl (stereo unspecified)	FGF22 binding 43.3
CCOc1cc(/C=C2/NC(=O)NC2=O)cc(Br)c1OCc1ccc(C(=O)O)cc1	CASP6 VEID inh 43 (no result: FGF22 binding)
CC=Cc1ccc2n(c1=O)C[C@@H]1[C@@H](CO)[C@H](C(=O)NCCC)[C@H]2N1C(=O)c1ccncc1 (mixture of isomers)	none (no result: FGF22 binding)
CC(C)(C)OC(=O)N[C@@H](Cc1ccccc1)c1nnc(S(=O)(=O)Cc2ccccc2)o1	INS-1E GSIS act 169.4 (no result: CASP6 VEID inh, SIRT5 block, ERAP1 inh, FGF22 binding)
CN(C)Cc1cn(CC[C@H]2CC[C@H](NS(=O)(=O)c3ccccc3)[C@H](CO)O2)nn1	SIRT5 block 33
O=C(C1CCCC1)N1CC2(C1)[C@@H](c1ccccc1)[C@@H](CO)N2CC1CC1	none (no result: FGF22 binding)
O=S(=O)(N[C@@H]1CC[C@H](CCn2cc(-c3ccccc3F)nn2)O[C@@H]1CO)c1ccc(Cl)cc1	none
O=Cc1c(Cl)nc2ccccn12	none
Cc1ccc(SCC(=O)Nc2nccs2)cc1	FGF22 binding 43 (no result: INS-1E GSIS act)
Cc1nnn(-c2nonc2N)c1C(=O)N/N=C/c1ccccc1O	none (no result: CASP6 VEID inh, SIRT5 block, ERAP1 inh, FGF22 binding)
CNC(=O)C[C@H]1CC[C@@H]2[C@H](COc3ccc(NC(=O)c4ccccc4F)cc3C(=O)N2C)O1	none (no result: CASP6 VEID inh, SIRT5 block, ERAP1 inh)
Cc1nnsc1C(=O)N1CCCC(Nc2ccc(F)c(F)c2)C1 (stereo unspecified)	FGF22 binding 57
CCCNC(=O)C[C@H]1CC[C@@H]2[C@H](COc3ccc(NC(=O)COC)cc3C(=O)N2C)O1	none (no result: CASP6 VEID inh, SIRT5 block, ERAP1 inh)
CN(C)CCOc1ccc(-c2c(-c3ccccc3)sc3ccccc23)cc1	INS-1E GSIS act 446 (no result: SIRT5 block)
CC(=O)N(C)C[C@H]1Oc2ccc(NC(=O)NC(C)C)cc2CC(=O)N(C)C[C@@H]1C	none (no result: CASP6 VEID inh, SIRT5 block, ERAP1 inh, FGF22 binding)
CN(C)/C=C1\C(=O)N(c2ccc(Cl)c(Cl)c2)CS1(=O)=O	FGF22 binding 43
Cc1nc(SCc2ccc(O)c([N+](=O)[O-])c2)c([N+](=O)[O-])[nH]1	ERAP1 inh 55
C[C@@H]1CCCCO[C@@H](CN(C)Cc2ccccc2)[C@H](C)CN([C@@H](C)CO)C(=O)c2cc(NC(=O)Nc3ccc4c(c3)OCO4)ccc2O1	none
COc1cc(NC(=S)N2CCN(C(=O)C3CCCO3)CC2)c(OC)cc1Cl (stereo unspecified)	FGF22 binding 44
CS(=O)(=O)N1CCN=C1SCc1ccc([N+](=O)[O-])cc1	FGF22 binding 43
C[C@H]1CN([C@@H](C)CO)S(=O)(=O)c2ccc(/C=C/c3ccccc3)cc2O[C@H]1CN(C)Cc1ccccc1	SIRT5 block 22 (no result: INS-1E GSIS act)
COc1ccc(Br)cc1C(=O)Nc1cccc(C)c1	INS-1E GSIS act 51 (no result: CASP6 VEID inh, SIRT5 block, ERAP1 inh, FGF22 binding)
C[C@H]1CN([C@@H](C)CO)S(=O)(=O)c2ccc(C#CCN(C)C)cc2O[C@H]1CN(C)Cc1ccc2c(c1)OCO2	CASP6 VEID inh 36
Nc1cccc2cc(S(=O)(=O)O)ccc12	CASP6 VEID inh 64, SIRT5 block 57
C[C@@H]1CCCCO[C@H](CN(C)CC2CCCCC2)[C@H](C)CN([C@@H](C)CO)C(=O)c2cc(NC(=O)Nc3ccc4c(c3)OCO4)ccc2O1	none
Cc1ccc(S(=O)(=O)Nc2ccc3c(c2)C(=O)N([C@@H](C)CO)C[C@H](C)[C@@H](CN(C)S(=O)(=O)c2ccccc2)OCCCC[C@@H](C)O3)cc1	SIRT5 block 19 (no result: FGF22 binding)
Cc1ccc(C(=O)n2nc(-n3cccc3)c3c(C)cc(C)nc32)cc1	SIRT5 block 26.0
O=C(Nc1ccc2c(c1)OCCO2)c1oc2ccccc2c1NC(=O)C1CC1	FGF22 binding 43.3
C[C@H](CO)N1C[C@H](C)[C@@H](CN(C)Cc2ccccc2)Oc2ncc(-c3ccccc3)cc2C1=O	none
CCOc1c(Br)cc(Br)cc1/C=C1\SC(N)=NC1=O	SIRT5 block 15
O=C(Cc1c(F)cccc1Cl)NCCN1CCOCC1	FGF22 binding 43
CCN(CC)C(=O)c1ncn2c1C(=O)NC[C@H]2C	none
Cc1noc(C)c1NC(=O)Nc1ccc2c(c1)C(=O)N([C@@H](C)CO)C[C@@H](C)[C@H](CN(C)C)OCCCC[C@H](C)O2	none
CCC[C@H](CN[C@@H](CNC)[C@H](C)CC)NCCc1cc(C(F)(F)F)cc(C(F)(F)F)c1	none (no result: SIRT5 block)
COCC(=O)Nc1ccc2c(c1)[C@@H]1C[C@@H](CC(=O)NCC3CC3)O[C@H](CO)[C@@H]1O2	none

Screening data: PubChem, Broad Institute
